Bioassay records (PubChem)
The list is not random: actives were taken first. Their share in the collection is about 10%.
G9a inh – inhibitors of human histone lysine methyltransferase G9a; G9a H3K9 monomethylation, AlphaScreen, 2 h; Potency, µM (highest dose often 102 µM), usual class: inhibitors; 350,000 tested, 8.8% active; AID 504332; note: nearly all actives have a fitted effect of over 75% in size
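Step 1: enzyme (final 20 nM) with compound, 15 min RT. Step 2: substrate peptide 500 nM and SAM 20 uM, 2 h RT. Step 3: anti-H3K9me1 antibody and AlphaScreen beads, 10 min, then plate read.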
BAZ2B inh – inhibitors of human BAZ2B bromodomain; 360,000 tested, 4.4% active; AID 504333; Potency, µM (doses to about 114 µM), actives largely listed as inhibitors; AlphaScreen BAZ2B-H3K14Ac peptide displacement; note: nearly all actives have a fitted effect of over 60% in size
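Protein-peptide AlphaScreen: BAZ2B 50 nM, b-H3K14Ac 50 nM, 1x PBS pH 7.4 + 0.01% Tween-20. Preincubation 30 min RT; cpd 30 min RT (top 110 uM); beads 20 min RT, light-protected.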
JMJD2A Tudor inh – blocks the human JMJD2A Tudor domain; Potency, µM (doses to about 114 µM), hits mostly inhibitors; 390,000 tested, 4.4% active; AlphaScreen JMJD2A-Tudor / H3K4me3 peptide binding; O75164; note: nearly all actives have a fitted effect of over 50% in size
HP1b binding inh – blocks HP1-beta chromodomain binding to methylated histone tails; AlphaScreen HP1-beta / biotin-H3K9me3 peptide binding; Potency, µM (doses to about 114 µM), hits mostly inhibitors; 390,000 tested, 0.56% active; AID 540317; note: nearly all actives have a fitted effect of over 70% in size
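HP1-beta protein (50 nM final) preincubated 30 min at room temperature with biotinylated H3(1-18)K9me3 peptide (50 nM) in PBS pH 7.4, 0.01% Tween-20, then compound added for 30 min. AlphaScreen streptavidin donor/nickel chelate acceptor beads (10 ug/mL final), 30 min dark, luminescence read.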
L3MBTL1 inh – inhibitors of human L3MBTL1; Potency, µM (doses to about 57.1 µM), most hits filed as inhibitors; Q9Y468; AlphaScreen L3MBTL1–H3K9me1 peptide binding; 230,000 tested, 0.66% active; note: nearly all actives have a fitted effect of over 60% in size
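First, the protein-peptide complex forms for 30 min at room temperature (L3MBTL1 50 nM, biotinylated H3K9me1 peptide 75 nM). Next, compounds are pin-transferred and incubated 30 min. Finally, AlphaScreen beads are added and read after 30 min.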
GLS inhibitor – inhibitors of human glutaminase (GLS); O94925; AID 624170; 410,000 tested, 0.21% active; Potency, µM (doses to about 45.5 µM), hits mostly inhibitors; GLS enzymatic activity, qHTS titration
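Coupled fluorescence readout: glutamate oxidase/HRP/Amplex Red detect glutamate formed by hKGA from L-glutamine (1 mM solution added). Buffer 45 mM KH2PO4 pH 8.2, 0.02% Tween-20; reads at t0 and 30 min RT.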
Hits are given with their value; n = inactive; u = inconclusive; x = no result given; [ ] = dose if it differs, or a comment. Calls come from the whole dose curve; as a rule, active = well fitted curve in the direction sought with a large enough effect; inconclusive = small, poorly fitted or top-dose-only effect, or another doubt; inactive = no such curve, though single readings can be large; an effect the other way counts as inactive or inconclusive.

SMILES	G9a inh	BAZ2B inh	JMJD2A Tudor inh	HP1b binding inh	L3MBTL1 inh	GLS inhibitor
COc1cc(C(=O)NNC(=S)NCc2ccco2)cc(OC)c1OC	56.2µM	n	n	n	n	n
Cc1ccc(C(Nc2ccccn2)c2ccc3cccnc3c2O)cc1 (stereo not given)	7.9µM	28µM	20µM	n	x	n
Cc1ccc([N+](=O)[O-])cc1S(=O)(=O)NCCc1c(C)[nH]c2c(C)cccc12	n	n	n	u	n	n
O=C(NC1CCCCC1)N(Cc1nc2ccccc2c(=O)[nH]1)C1CCCCC1	28µM	u	n	n	n	n
O=C(Cn1c(/C=C/c2ccccc2)nc2ccccc21)Nc1ccc(F)cc1	n	n	50µM	n	n	u
CC(NCc1ccc2c(c1)OCO2)C(=O)NC1CCCCC1 (stereo not given)	n	n	u	n	n	n
CCC(C)NC(=O)CCc1c(C)nc2cc(-c3ccc(OC)cc3OC)nn2c1C (stereo not given)	n	n	n	n	x	n
O=C1Cc2ccccc2C(c2ccc(Br)cc2)N1 (stereo not given)	n	n	n	n	x	n
Cc1ccc2c(=O)cc(C(=O)Nc3c(C(=O)c4ccccc4)oc4ccccc34)oc2c1C	n	n	n	n	x	n
CC(C)c1ccc(Nc2nc(Nc3ccc(Cl)cc3)nc(N3CCOCC3)n2)cc1	x	x	n	n	x	x
Cc1ccc(S(=O)(=O)NC(=O)Nc2ccc(N(C)C)cc2)cc1	u	14µM	22µM	18µM	x	n
Cc1cccc(NC(=S)NC(=O)/C=C/c2ccco2)c1	25µM	45µM	u	u	n	n
CCC(Nc1ccc(-c2nc(-c3ccco3)no2)cc1[N+](=O)[O-])c1ccccc1 (stereo not given)	n	n	n	n	x	n
CCOC(=O)c1noc2nc(C)n(Cc3ccc([N+](=O)[O-])cc3)c(=O)c12	n	n	20µM	n	x	n
Cc1cccc(CN2CCCC(C(=O)N3CCc4ccccc4C3)C2)c1 (stereo not given)	12.6µM	50.1µM	n	n	x	x
c1ccc(-c2nc(NCc3ccco3)c3oc4ccccc4c3n2)cc1	u	u	89µM	n	n	n
CN(Cc1nccn1C)C(=O)c1cc(COc2cccc(C(F)(F)F)c2)on1	n	n	n	n	x	n
O=C(CCC(=O)OCC(=O)c1ccc(Cl)cc1)Nc1ccc(Oc2ccccc2)cc1	n	n	n	n	x	n
O=C1CCc2cc(S(=O)(=O)Nc3cccnc3)ccc2N1	x	x	n	x	x	x
CCc1ccc(C2=CC(c3cccc(C)c3)n3c(nc4ccccc43)N2)cc1 (stereo not given)	n	n	n	n	x	n
Cc1nc2sc(C(c3cccs3)N3CCN(c4ccccc4)CC3)c(O)n2n1 (stereo not given)	u	n	n	n	n	n
CCCCCCCNC1=CC(=O)CC(c2ccco2)C1 (stereo not given)	u	u	50µM	n	u	n
O=c1[nH]n(-c2cccc3cccnc23)c(=O)c2ccccc12	n	n	n	n	n	n
Cc1nc(-n2nc(C)c(CCC(C)C)c2C)sc1C(=O)Nc1ccc(Br)cc1	n	n	n	n	x	n
CCN(CC)S(=O)(=O)c1ccc(C(=O)N2CC(=O)Nc3ccc(F)cc3C2c2ccccc2)cc1 (stereo not given)	n	n	n	n	x	n
SMILES	G9a inh	BAZ2B inh	JMJD2A Tudor inh	HP1b binding inh	L3MBTL1 inh	GLS inhibitor
Clc1ccc2c(NNc3ccccc3Cl)ccnc2c1	3.16µM	2µM	u	n	u	n
O=C(Cn1cncn1)N1CCN(c2ccc(F)cc2)CC1	x	n	n	n	n	n
CN(CCNC(=O)c1cc2c(=O)n(C)c3ccccc3c2n1C)Cc1ccccc1	50µM	n	n	n	x	n
COc1ccc(Cl)cc1Nc1cc(C)nc2nc(-c3ccccc3C)nn12	n	n	n	n	x	n
O=C(Nc1ccc(S(=O)(=O)N2CCCC2)cc1)c1c(F)cccc1F	n	n	n	n	x	n
Cc1ccc(N(Cc2cc3ccccc3[nH]c2=O)C(=O)c2cccc(Cl)c2)cc1	u	n	n	n	x	n
COc1cc2sc3cc(NCc4ccc5c(c4)OCO5)ccc3c(=O)c2cc1OC	x	x	n	n	n	n
O=C(NC(=S)Nc1cc(S(=O)(=O)N2CCOCC2)ccc1O)c1ccco1	10µM	n	n	u	n	n
CC1CCCCN1C(=O)CNCc1ccc(F)cc1 (stereo not given)	u	79µM	3.2µM	u	x	n
Cc1ccc(S(=O)(=O)NNC(=O)c2sc(=S)n(C)c2C)cc1	u	n	3.5µM	n	n	n
O=C(Cc1n[nH]c(=O)c2ccccc12)Nc1cc(C(F)(F)F)ccc1-n1cncn1	35.5µM	n	n	n	n	n
CC(=O)NCCOc1nc(N(C)C)nc(N2CCOCC2)n1	n[12.7 µM]	n	n	n	n	n
Fc1ccc(-c2csc(Nc3ccccn3)n2)cc1	79µM	n	n	n	n	n
CCCCn1c(C)csc1=Nc1cccnc1	u	u	n	n	n	n
COc1cc(NC(=O)C2Cc3ccccc3N2C(=O)c2ccccc2)cc(OC)c1 (stereo not given)	n	n	n	n	x	n
COc1cc(OC)c(Nc2nc3ccccc3nc2-n2nc(C)cc2C)cc1Cl	n	n	n	n	x	n
COc1ccc(NC(=O)CSc2nnc(Cc3cccn3C)n2-c2ccc(OC)cc2)cc1	44.7µM	50.1µM	n	n	n	n
CCCCNC(=S)Nc1ccc([N+](=O)[O-])cc1	n	n	n	n	n	n
CC1=C(C(=O)Nc2ccc(Cl)cc2)C(c2cccs2)n2nc(SCc3cccc(C)c3)nc2N1 (stereo not given)	n	n	n	n	x	n
COc1ccccc1NC(=O)C1=C(C)Nc2nc(SCc3ccc(Cl)cc3)nn2C1c1ccccc1Cl (stereo not given)	n	n	n	n	x	n
COCCCN1C(=O)C(=O)/C(=C(/O)c2ccc(OC(C)C)cc2)C1c1ccc(O)c(OC)c1 (stereo not given)	56µM	n	50µM	n	n	n
Cc1ccc(S(=O)(=O)N2CCOCC2)cc1C(=O)Nc1nc(-c2ccccn2)cs1	x	x	40µM	u	u	n
CCc1ccccc1NC(=O)c1ccc2nc(C(C)C)oc2c1	n	n	n	n	x	n
CCOc1cc(N2CCOCC2)c(OCC)cc1NC(=O)CCC1CCCC1	n	n	n	n	n	n
CCC(CC)C(=O)NCCN1CCN(C(=O)C(CC)CC)CC1	5.62µM	n	n	n	n	n
